The text below walks through data of the supplement of paper PMC11732987, “Enantioselective OTUD7B fragment discovery through chemoproteomics screening and high-throughput optimisation” (Communications Chemistry, 2025).

Holding throughout (assay): log2 ratio of Biotin-Ahx-Ub-VS probe labelling (fragment/DMSO); higher = less target engagement (more negative = stronger competition), active = hit call of the paper (q ≤ 0.05, log2 ratio ≤ -1)
Conditions in all cases: compound concentration: 200 uM; treatment time: 3 h

For one assay, the target named is T1, USP19 (UniProt O94966).
T1 sequence (whole entry): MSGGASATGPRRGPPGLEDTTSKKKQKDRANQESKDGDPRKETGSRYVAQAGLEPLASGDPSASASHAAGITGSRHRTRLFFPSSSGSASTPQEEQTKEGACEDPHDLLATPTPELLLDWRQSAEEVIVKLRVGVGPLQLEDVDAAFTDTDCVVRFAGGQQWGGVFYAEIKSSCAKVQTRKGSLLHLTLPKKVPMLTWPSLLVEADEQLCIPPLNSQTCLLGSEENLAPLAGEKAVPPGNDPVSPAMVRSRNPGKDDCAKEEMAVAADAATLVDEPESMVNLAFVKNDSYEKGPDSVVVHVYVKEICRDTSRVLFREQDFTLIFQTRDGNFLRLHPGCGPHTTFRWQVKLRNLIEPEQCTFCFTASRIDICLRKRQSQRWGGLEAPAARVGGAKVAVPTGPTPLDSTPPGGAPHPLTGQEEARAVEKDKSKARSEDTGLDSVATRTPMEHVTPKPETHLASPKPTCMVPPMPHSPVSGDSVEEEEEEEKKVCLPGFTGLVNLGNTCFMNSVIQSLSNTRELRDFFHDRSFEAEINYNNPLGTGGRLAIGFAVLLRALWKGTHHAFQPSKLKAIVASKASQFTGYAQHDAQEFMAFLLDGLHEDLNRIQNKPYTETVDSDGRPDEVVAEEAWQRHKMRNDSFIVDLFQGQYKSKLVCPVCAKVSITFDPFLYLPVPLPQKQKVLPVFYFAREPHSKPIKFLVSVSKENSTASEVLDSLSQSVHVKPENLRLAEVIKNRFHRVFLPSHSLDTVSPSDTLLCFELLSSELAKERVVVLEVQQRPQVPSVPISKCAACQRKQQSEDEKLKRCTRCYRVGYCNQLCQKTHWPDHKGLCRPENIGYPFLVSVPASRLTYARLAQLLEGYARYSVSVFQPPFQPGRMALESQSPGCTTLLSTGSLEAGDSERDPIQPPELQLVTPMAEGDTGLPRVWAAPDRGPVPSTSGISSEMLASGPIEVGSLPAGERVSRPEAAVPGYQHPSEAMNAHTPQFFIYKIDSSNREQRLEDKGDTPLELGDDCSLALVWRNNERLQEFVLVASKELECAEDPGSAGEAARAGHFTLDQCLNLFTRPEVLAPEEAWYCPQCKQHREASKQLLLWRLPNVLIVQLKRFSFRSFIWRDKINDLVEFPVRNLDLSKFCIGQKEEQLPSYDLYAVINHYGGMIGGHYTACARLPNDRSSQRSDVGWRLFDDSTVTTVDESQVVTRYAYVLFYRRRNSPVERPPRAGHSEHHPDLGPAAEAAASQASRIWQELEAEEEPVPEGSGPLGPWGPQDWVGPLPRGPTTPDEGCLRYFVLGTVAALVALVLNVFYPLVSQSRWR
In short, it runs like this:
(§1)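 Fragment (200 µM) or vehicle was incubated for 3 h with triplicate HEK293T lysate samples of 495 µg, which were then treated with Biotin-Ahx-Ub-VS at 0.5 µM final for 1 h. Labelled DUBs were enriched on NeutrAvidin, digested with LysC and trypsin, and analysed by diaPASEF LC-MS/MS. Values are average log2 fragment/vehicle ratios from an unpaired t-test on global-median-normalised Spectronaut label-free quantities, using proteins with ≥2 unique peptides.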

For another assay, the target named is T2, USP22 (UniProt Q9UPT9).
T2 sequence (whole entry): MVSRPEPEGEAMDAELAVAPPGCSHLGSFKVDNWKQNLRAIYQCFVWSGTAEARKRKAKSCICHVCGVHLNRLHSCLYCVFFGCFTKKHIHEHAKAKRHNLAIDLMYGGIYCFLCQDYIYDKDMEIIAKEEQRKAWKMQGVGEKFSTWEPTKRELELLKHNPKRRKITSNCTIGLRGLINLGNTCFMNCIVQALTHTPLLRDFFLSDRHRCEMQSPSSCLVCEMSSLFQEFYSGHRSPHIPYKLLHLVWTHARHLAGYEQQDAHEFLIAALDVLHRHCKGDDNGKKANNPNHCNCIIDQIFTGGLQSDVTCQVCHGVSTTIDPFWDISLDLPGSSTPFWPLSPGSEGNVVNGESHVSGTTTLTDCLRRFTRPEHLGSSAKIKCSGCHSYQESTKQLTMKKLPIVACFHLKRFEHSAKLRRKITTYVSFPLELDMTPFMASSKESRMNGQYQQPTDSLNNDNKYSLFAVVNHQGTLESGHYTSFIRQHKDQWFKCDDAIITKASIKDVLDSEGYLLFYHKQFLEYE
In a few lines: as §1

For the next assay, the target named is USP24 (UniProt Q9UPU5). In short, it runs like this:
as §1

The target in the next assay is T3, USP25 (UniProt Q9UHP3).
T3 sequence (whole entry): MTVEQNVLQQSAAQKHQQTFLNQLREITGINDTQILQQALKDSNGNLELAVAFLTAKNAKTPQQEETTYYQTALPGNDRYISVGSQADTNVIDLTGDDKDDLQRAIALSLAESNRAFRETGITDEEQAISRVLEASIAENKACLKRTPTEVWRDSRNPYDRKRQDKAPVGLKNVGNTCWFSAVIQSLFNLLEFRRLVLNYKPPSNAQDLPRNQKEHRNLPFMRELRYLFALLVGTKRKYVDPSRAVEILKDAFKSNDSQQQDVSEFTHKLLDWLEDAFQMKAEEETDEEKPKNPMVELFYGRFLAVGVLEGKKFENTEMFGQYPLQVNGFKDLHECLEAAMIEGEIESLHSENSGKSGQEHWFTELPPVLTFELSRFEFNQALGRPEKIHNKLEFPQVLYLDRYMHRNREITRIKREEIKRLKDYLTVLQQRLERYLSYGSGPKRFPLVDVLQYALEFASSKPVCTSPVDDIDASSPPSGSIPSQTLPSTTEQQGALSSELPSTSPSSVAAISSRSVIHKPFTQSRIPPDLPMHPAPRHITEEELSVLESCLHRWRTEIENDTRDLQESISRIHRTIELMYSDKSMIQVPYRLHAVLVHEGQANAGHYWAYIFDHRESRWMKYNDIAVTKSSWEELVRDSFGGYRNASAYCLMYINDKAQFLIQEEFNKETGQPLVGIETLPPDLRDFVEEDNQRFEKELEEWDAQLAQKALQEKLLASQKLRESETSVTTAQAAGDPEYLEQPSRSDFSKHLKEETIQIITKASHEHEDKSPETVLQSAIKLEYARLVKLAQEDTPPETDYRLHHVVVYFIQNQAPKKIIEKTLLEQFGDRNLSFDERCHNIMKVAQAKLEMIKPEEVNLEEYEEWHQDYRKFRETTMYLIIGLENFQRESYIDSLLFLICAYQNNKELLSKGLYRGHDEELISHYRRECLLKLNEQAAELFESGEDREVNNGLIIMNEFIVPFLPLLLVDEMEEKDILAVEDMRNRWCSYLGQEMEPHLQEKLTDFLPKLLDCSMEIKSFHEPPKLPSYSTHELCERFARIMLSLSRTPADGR
In short, it runs like this:
as §1

The target in the next assay is T4, USP28 (UniProt Q96RU2).
T4 sequence (whole entry): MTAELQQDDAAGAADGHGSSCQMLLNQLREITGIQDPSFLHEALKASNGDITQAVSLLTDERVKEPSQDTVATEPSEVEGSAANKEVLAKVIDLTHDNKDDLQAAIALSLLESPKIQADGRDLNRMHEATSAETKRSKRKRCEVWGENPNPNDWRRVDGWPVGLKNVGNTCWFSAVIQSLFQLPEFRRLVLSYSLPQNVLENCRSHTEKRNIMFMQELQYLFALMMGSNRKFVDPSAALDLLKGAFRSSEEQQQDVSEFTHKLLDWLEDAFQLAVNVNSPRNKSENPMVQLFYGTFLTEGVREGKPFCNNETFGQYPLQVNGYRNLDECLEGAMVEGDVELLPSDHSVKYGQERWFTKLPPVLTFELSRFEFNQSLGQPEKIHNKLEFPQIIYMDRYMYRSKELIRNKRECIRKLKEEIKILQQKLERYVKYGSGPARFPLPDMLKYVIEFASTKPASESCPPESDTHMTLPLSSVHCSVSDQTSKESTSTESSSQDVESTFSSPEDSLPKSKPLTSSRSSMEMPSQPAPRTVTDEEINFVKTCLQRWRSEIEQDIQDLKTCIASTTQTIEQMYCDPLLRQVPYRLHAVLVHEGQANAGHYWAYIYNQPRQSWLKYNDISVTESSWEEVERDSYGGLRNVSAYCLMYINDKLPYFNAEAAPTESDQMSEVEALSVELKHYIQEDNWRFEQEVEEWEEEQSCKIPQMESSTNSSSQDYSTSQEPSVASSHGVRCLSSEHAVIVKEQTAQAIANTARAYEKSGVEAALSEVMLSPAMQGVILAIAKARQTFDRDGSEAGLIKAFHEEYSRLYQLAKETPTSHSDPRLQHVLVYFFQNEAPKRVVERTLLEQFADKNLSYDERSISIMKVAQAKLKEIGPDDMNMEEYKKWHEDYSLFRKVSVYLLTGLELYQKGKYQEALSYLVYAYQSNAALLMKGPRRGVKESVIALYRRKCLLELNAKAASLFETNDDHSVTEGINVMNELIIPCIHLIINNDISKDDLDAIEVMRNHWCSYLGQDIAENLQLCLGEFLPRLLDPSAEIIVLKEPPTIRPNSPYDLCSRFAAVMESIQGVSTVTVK
In a few lines: as §1

Unmarked numbers belong to inactive results.

Chain of USP24 (Q9UPU5 whole entry): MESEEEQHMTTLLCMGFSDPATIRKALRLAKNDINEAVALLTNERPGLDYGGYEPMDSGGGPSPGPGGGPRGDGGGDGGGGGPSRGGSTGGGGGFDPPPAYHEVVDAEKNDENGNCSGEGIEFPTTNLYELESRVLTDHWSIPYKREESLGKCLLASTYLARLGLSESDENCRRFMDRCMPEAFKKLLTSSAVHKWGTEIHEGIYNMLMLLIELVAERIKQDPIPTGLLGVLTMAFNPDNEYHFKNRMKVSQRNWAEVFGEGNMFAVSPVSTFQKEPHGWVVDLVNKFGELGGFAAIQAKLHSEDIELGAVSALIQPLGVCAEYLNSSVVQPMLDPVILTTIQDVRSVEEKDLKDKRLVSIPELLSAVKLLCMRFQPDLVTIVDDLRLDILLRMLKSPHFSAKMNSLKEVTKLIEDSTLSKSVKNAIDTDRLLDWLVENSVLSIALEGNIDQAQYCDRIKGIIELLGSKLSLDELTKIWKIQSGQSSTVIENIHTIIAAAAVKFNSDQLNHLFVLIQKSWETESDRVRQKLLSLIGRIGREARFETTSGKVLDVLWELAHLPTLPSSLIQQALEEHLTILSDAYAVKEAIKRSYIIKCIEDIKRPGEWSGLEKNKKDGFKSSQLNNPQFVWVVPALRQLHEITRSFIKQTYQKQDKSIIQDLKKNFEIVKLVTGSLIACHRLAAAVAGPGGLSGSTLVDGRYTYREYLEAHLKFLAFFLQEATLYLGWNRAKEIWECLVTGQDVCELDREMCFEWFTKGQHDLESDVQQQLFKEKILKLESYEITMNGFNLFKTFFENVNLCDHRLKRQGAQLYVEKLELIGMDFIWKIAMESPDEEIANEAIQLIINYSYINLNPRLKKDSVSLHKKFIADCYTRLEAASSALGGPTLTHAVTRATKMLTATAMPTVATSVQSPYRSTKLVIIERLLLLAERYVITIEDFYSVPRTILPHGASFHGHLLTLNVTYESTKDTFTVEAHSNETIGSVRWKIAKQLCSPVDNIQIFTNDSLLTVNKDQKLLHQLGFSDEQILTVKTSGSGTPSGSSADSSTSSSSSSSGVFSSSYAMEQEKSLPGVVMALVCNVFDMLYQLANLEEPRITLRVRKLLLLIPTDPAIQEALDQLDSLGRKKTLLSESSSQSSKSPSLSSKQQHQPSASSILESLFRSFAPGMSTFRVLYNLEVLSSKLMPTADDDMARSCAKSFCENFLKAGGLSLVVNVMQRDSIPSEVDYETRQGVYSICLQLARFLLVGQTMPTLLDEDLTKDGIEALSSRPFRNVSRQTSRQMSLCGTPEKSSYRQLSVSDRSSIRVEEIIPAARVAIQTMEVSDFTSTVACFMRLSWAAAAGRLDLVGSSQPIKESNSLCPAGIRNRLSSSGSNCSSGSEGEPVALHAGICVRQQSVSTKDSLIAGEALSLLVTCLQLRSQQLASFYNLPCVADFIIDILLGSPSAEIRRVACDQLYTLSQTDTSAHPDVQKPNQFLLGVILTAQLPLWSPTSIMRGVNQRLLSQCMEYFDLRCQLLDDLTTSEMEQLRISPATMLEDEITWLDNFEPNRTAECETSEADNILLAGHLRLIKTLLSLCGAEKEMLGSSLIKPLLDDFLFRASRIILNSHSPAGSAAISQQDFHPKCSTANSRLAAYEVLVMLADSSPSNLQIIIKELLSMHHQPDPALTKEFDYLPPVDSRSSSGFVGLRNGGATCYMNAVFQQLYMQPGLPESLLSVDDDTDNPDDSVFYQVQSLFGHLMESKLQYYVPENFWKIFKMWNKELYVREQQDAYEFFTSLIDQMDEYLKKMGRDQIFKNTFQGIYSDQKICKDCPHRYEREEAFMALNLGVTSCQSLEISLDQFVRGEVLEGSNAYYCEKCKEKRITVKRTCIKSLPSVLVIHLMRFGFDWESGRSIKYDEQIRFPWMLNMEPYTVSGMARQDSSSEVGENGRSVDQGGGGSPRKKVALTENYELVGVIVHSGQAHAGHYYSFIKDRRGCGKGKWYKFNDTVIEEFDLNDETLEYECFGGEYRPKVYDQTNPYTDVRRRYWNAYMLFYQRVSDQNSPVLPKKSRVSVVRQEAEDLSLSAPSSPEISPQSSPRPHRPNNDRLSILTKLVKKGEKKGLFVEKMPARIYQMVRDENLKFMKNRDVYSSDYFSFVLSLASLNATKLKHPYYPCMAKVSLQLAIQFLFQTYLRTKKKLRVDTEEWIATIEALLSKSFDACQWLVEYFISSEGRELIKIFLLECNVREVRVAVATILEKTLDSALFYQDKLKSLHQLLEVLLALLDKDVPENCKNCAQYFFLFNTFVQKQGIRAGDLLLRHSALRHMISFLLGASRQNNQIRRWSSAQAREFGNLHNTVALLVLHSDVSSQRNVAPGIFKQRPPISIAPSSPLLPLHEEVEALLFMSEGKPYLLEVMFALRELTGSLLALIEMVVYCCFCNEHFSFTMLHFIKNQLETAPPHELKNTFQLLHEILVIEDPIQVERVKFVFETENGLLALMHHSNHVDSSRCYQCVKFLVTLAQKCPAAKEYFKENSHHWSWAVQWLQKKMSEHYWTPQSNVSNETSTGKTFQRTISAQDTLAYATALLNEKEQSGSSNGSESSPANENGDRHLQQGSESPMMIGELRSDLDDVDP

For the compound `COc1cc(Cl)c(C)cc1NC(=O)CCl`, the “log2 ratio of Biotin-Ahx-Ub-VS probe labelling” value in the assay with USP19 is -0.357; with USP22 it was -0.0389; with USP24, -1.3 (active); with USP25, -0.839; in the assay with USP28 it was -0.742.
